Data from PubChem BioAssay.
Measured potencies and affinities stand elsewhere. Results filed as inconclusive are left out. Calls of active or inactive are those of the source. Unless noted, how the calls were made is not given here.

Assays:
[1] = cytotoxicity in PAX8-dependent RMG-1 cells, dose response, cell-based, cherry-pick (AID 687029;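 active means signal drop whose fitted half-maximal concentration is at most twice the top valid dose, in every test run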;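 further: cells exposed to compound for 96 hours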)
[2] = cytotoxicity in IOSE-T80 ovarian epithelial cells, dose response, selectivity assay for PAX8 inhibitor project, cell-based, cherry-pick (AID 687032;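 active means fitted half-maximal concentration for viability loss no higher than twice the top valid dose, in every repeat run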;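 further: cells exposed to compound for 96 h before reading; 0% = neutral control wells and -100% = 2 µM mitoxantrone kill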)
[3] = inhibitors of CMV-promoter luciferase reporter, dose response, counter-screen for Pax8 inhibitor project, cell-based, HEK293, luminescence, dry powder (AID 743020;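 active means signal-lowering compounds whose fitted half-maximal concentration is at or below twice the top tested dose in every run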;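 further: HEK293 cells stably expressing the CMV luciferase reporter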)
[4] = non-specific cell cytotoxicity, dose response, cytotoxicity control for PAX8 inhibitor project, plate reader, dry powder samples (AID 743021)
[5] = IOSE-T80 ovarian epithelial cell cytotoxicity, dose response, cytotoxicity control for PAX8 inhibitor project, plate reader, dry powder samples (AID 743045);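 further: 0% = neutral control median and -100% = positive control median; more negative values mean more cell killing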
[6] = A2780 ovarian cancer cell cytotoxicity, dose response, cytotoxicity control, plate reader, dry powder samples (AID 743046);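 further: 0% = neutral control wells and -100% = cytotoxic reference compound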
[7] = cytotoxicity in OVCAR8 ovarian cancer cells, dose response, PAX8 project, cell-based, plate reader, dry powder samples (AID 743197)
[8] = IGROV1 ovarian cancer cell cytotoxicity, dose response, PAX8 inhibitor project, plate reader, dry powder samples (AID 743043);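 further: more negative means fewer viable cells or more cytotoxicity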
[9] = HepG2 cell cytotoxicity, dose response, cytotoxicity control, plate reader, cherry-pick, antagonist series (AID 743416);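 further: 0% = neutral control wells and -100% = positive control wells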
[10] = NIH:OVCAR-3 ovarian cancer cell cytotoxicity, dose response, PAX8 inhibitor project, plate reader, dry powder samples (AID 743044); conditions: max activity: at 35 µM, active compounds read low unless noted

Measured: max activity

O=C(c1cc(-c2cccs2)on1)N1CCN(C(c2ccccc2)c2ccccc2)CC1
inactive: [1] | [2] | [3] | [4] | [5] | [6]

C[C@@H]1CN([C@@H](C)CO)C(=O)c2cc(NC(=O)Nc3ccc(C(F)(F)F)cc3)ccc2O[C@@H](C)CCCCO[C@H]1CN(C)Cc1ccc2c(c1)OCO2
inactive: [1] | [2] | [3] | [4] | [5] | [6]

Cc1ccc(S(=O)(=O)Nc2ccc3c(c2)CC(=O)N([C@@H](C)CO)C[C@@H](C)[C@H](CN(C)Cc2ccc(Cl)c(Cl)c2)O3)cc1
not listed: [8] | [9] | [10]
inactive: all other assays above

C[C@H]1CCCCO[C@@H](CN(C)Cc2ccc(C(F)(F)F)cc2)[C@@H](C)CN([C@@H](C)CO)C(=O)c2cc(NC(=O)Nc3ccc4c(c3)OCO4)ccc2O1
inactive: [1] | [2] | [3] | [4] | [5] | [6]

C[C@H](CO)N1C[C@H](C)[C@@H](CN(C)Cc2ccccc2)Oc2ccc(NC(=O)Nc3ccc(C(F)(F)F)cc3)cc2CC1=O
not listed: [8] | [9] | [10]
inactive: all other assays above

O=C(Nc1ccc(C(F)(F)F)cc1)N1C[C@@H]2N[C@H](C1)C2c1ccc(/C=C/c2ccccc2)cc1 (some centres not stated)
inactive: [1] | [2] | [3] | [4] | [5] | [7]

O=C1CN(S(=O)(=O)Cc2ccccc2)C[C@@H]2[C@H](c3ccc(C#Cc4ccc(F)cc4)cc3)[C@H](CO)N12
inactive: [1] | [2] | [3] | [4] | [5] | [7]

O=C(C1CCCC1)N1CC[C@@H]2[C@H](CO)Nc3ccc(C4=CCCCC4)cc3[C@@H]21
inactive: [1] | [2] | [3] | [4] | [5] | [6]

C[C@@H]1CN([C@@H](C)CO)C(=O)Cc2cc(NC(=O)CCC(F)(F)F)ccc2O[C@H]1CN(C)Cc1ccc(Oc2ccccc2)cc1
not listed: [8] | [9] | [10]
inactive: all other assays above

CCCC#Cc1ccc([C@@H]2[C@H](CO)N3CCCCN(S(=O)(=O)Cc4ccccc4)C[C@@H]23)cc1
not listed: [8] | [9] | [10]
inactive: all other assays above

Cc1ccc(S(=O)(=O)N(C)C[C@H]2OCCCC[C@H](C)Oc3ccc(NS(=O)(=O)c4ccc(F)cc4)cc3C(=O)N([C@H](C)CO)C[C@@H]2C)cc1
inactive: [1] | [2] | [3] | [4] | [5] | [6]

C[C@H]1CCCCO[C@@H](CN(C)Cc2ccc(C(F)(F)F)cc2)[C@@H](C)CN([C@@H](C)CO)C(=O)c2cc(NS(=O)(=O)c3ccc(F)cc3)ccc2O1
inactive: [1] | [2] | [3] | [4] | [5] | [6]

Cc1noc(C)c1S(=O)(=O)Nc1ccc2c(c1)C(=O)N([C@H](C)CO)C[C@@H](C)[C@@H](CN(C)Cc1ccc(C(F)(F)F)cc1)OCCCC[C@H](C)O2
inactive: [1] | [2] | [3] | [4] | [5] | [6]

COc1ccccc1S(=O)(=O)N(C)C[C@H]1Oc2cc(C#CCC3CCCC3)ccc2S(=O)(=O)N([C@@H](C)CO)C[C@@H]1C
inactive: [1] | [2] | [3] | [4] | [5] | [7]

Cc1ccccc1S(=O)(=O)N1C[C@@H]2N[C@H](C1)C2c1ccc(-c2cccc(C#N)c2)cc1 (some centres not stated)
inactive: [1] | [2] | [3] | [4] | [6]

C[C@@H]1CN([C@@H](C)CO)C(=O)Cc2cc(NS(=O)(=O)c3cccs3)ccc2O[C@H]1CN(C)Cc1ccc(C(F)(F)F)cc1
not listed: [8] | [9] | [10]
inactive: all other assays above

C[C@@H]1CN([C@H](C)CO)C(=O)c2cc(NC(=O)Nc3ccc(C(F)(F)F)cc3)ccc2O[C@@H](C)CCCCO[C@H]1CN(C)C(=O)c1ccccc1
inactive: [1] | [2] | [3] | [4] | [6]

O=C(Nc1cccc(F)c1)N1CCCCN2[C@@H](CO)[C@@H](c3ccc(-c4ccccc4F)cc3)[C@@H]2C1
not listed: [8] | [9] | [10]
inactive: all other assays above

O=C(C[C@H]1C[C@@H]2c3cc(NC(=O)Nc4ccc(C(F)(F)F)cc4)ccc3O[C@@H]2[C@@H](CO)O1)NCc1ccc(Cl)cc1
not listed: [8] | [9] | [10]
inactive: all other assays above

COc1ccccc1NC(=O)N1CCCCN2[C@@H](CO)[C@@H](c3ccc(-c4cccc(C)c4)cc3)[C@@H]2C1
inactive: [1] | [2] | [3] | [4] | [6]

C[C@@H]1CCCCO[C@H](CN(C)Cc2ccc(C(F)(F)F)cc2)[C@H](C)CN([C@H](C)CO)C(=O)c2cc(NC(=O)Cc3ccccc3)ccc2O1
inactive: [1] | [2] | [3] | [4] | [5] | [6]

C[C@@H]1CCCCO[C@@H](CN(C)Cc2ccc3c(c2)OCO3)[C@@H](C)CN([C@@H](C)CO)C(=O)c2cc(NC(=O)Nc3ccc(C(F)(F)F)cc3)ccc2O1
inactive: [1] | [2] | [3] | [4] | [5] | [6]

O=C(NC1CCCCC1)N1C[C@@H]2N[C@H](C1)C2c1ccc(-c2ccc(F)cc2)cc1 (some centres not stated)
inactive: [1] | [2] | [3] | [4] | [6]

COc1cccc(-c2ccc3c(c2)[C@H]2[C@H](CCN2S(=O)(=O)c2ccccc2OC)[C@@H](CO)N3C)c1
inactive: [1] | [2] | [3] | [4] | [5] | [6]

C[C@@H]1CN([C@@H](C)CO)C(=O)c2cc(NC(=O)Nc3ccc(C(F)(F)F)cc3)ccc2O[C@H]1CN(C)C(=O)Nc1ccc(C(F)(F)F)cc1
inactive: [1] | [2] | [3] | [4] | [5] | [6]

C[C@@H]1CN([C@@H](C)CO)C(=O)Cc2cc(NC(=O)Nc3ccc(C(F)(F)F)cc3)ccc2O[C@H]1CN(C)Cc1ccc2c(c1)OCO2
inactive: [1] | [2] | [3] | [4] | [5] | [6]

Cc1ccc(S(=O)(=O)N(C)C[C@H]2Oc3cc(C#Cc4ccncc4)ccc3S(=O)(=O)N([C@@H](C)CO)C[C@H]2C)cc1
inactive: [1] | [2] | [3] | [4] | [6]

C[C@H](CO)N1C[C@H](C)[C@H](CN(C)S(=O)(=O)c2ccc(Cl)cc2)OCc2ccccc2-c2c(n(C)c3ccccc23)C1=O
inactive: [1] | [2] | [3] | [4] | [5] | [6]

O=C(Nc1ccccc1)N1CCCCN2[C@H](CO)[C@H](c3ccc(C#Cc4ccccc4)cc3)[C@H]2C1
not listed: [4] | [9] | [10]
inactive: all other assays above

Cn1nnnc1Sc1ncnc2scc(-c3ccc4c(c3)OCO4)c12
inactive: [1] | [2] | [3] | [4] | [9]

O=C(C[C@@H]1CC[C@H]2[C@@H](COC[C@@H](O)CN2Cc2cccc(F)c2)O1)NCC1CCCCC1
inactive: [1] | [2] | [3] | [8] | [10] 45.7% [at 8 µM, active compounds read low] | [5] | [6] | [7]

COc1ccccc1C#Cc1ccc2c(c1)O[C@@H](CN(C)Cc1cccnc1)[C@H](C)CN([C@H](C)CO)S2(=O)=O
inactive: [1] | [2] | [3] | [8] | [10] 17.1% | [5] | [6]

C[C@@H]1CN([C@H](C)CO)C(=O)c2cc(NC(=O)Nc3ccc(C(F)(F)F)cc3)ccc2O[C@@H](C)CCCCO[C@@H]1CN(C)C(=O)NC1CCCCC1
not listed: [4] | [9] | [10]
inactive: all other assays above

COc1ccccc1C#Cc1ccc2c(c1)O[C@H](CN(C)Cc1ccncc1)[C@@H](C)CN([C@@H](C)CO)S2(=O)=O
not listed: [4] | [9] | [10]
inactive: all other assays above

CCCC#Cc1ccc([C@H]2[C@@H](CO)N(C(=O)C3CCCCC3)[C@H]2C#N)cc1
not listed: [4] | [9] | [10]
inactive: all other assays above

Cc1ccc(S(=O)(=O)N(C)C[C@H]2Oc3ccc(NS(=O)(=O)c4ccc(F)cc4)cc3CC(=O)N([C@H](C)CO)C[C@H]2C)cc1
inactive: [1] | [2] | [3] | [8] | [10] 12.5% [at 2.1 µM, active compounds read low] | [5] | [6] | [7]

C[C@H](O)C#Cc1ccc2c(c1)O[C@@H](CN(C)Cc1ccc(-c3ccccc3)cc1)[C@@H](C)CN([C@H](C)CO)S2(=O)=O
inactive: [1] | [2] | [3] | [8] | [10] -11.2% | [5] | [6]

CCCC#Cc1ccc([C@@H]2[C@@H](C#N)N(S(=O)(=O)c3cccc(F)c3)[C@H]2CO)cc1
inactive: [1] | [2] | [3] | [8] | [10] -20.5% [at 0.5 µM, active compounds read low] | [5] | [6]

C[C@H](CO)N1C[C@H](C)[C@@H](CN(C)C(=O)Cc2ccccc2)OCCCC[C@H](C)Oc2ccc(NC(=O)Nc3ccc(C(F)(F)F)cc3)cc2C1=O
inactive: [1] | [2] | [3] | [8] | [10] 1.93% [at 8 µM, active compounds read low] | [5] | [6]
